About 83,000 compounds went through this panel and 20% of them were active in at least one assay; those are over-represented in the sample as a whole.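 Values shown are percent growth following 48 h exposure of cells in 96-well plates to a single concentration of compound; below 10 was considered active.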 Calls of active or inactive are those of the source.
How the values were obtained:
Assay in all cases: NCI-60 one-dose screen, 48 h (100 = growth as untreated, 0 = no growth, -100 = all killed)
Conditions in all cases: 10 µM unless noted
HCT-15 colon = tested on: HCT-15 colon
HT29 colon = tested on: HT29 colon
SNB-75 CNS = tested on: SNB-75 CNS
SNB-19 CNS = tested on: SNB-19 CNS
U251 CNS = tested on: U251 CNS
PC-3 prostate = tested on: PC-3 prostate
SK-MEL-5 melanoma = tested on: SK-MEL-5 melanoma
UACC-62 melanoma = tested on: UACC-62 melanoma
LOX IMVI melanoma = tested on: LOX IMVI melanoma
SK-MEL-28 melanoma = tested on: SK-MEL-28 melanoma

Measured: growth

COc1ccc(-c2nc3c(ncc4ccc(=O)[nH]c43)s2)cc1
inactive: HCT-15 colon 73.6% | HT29 colon 81.1% | SNB-75 CNS 102% | SNB-19 CNS 105% | U251 CNS 81.6% | PC-3 prostate 83.4% | SK-MEL-5 melanoma 74.3% | UACC-62 melanoma 88.1% | LOX IMVI melanoma 52% | SK-MEL-28 melanoma 87.6%

Oc1c(Br)cc(Br)c2ccc(Cn3cc(-c4ccccc4C(F)(F)F)nn3)nc12
inactive: HCT-15 colon 62.7% | HT29 colon 107% | SNB-75 CNS 80.8% | SNB-19 CNS 94.3% | U251 CNS 106% | PC-3 prostate 104% | SK-MEL-5 melanoma 103% | UACC-62 melanoma 95.5% | LOX IMVI melanoma 77.2% | SK-MEL-28 melanoma 96.9%

Nc1c(C(=O)Nc2ccncc2)sc2nc3c(cc12)C(O)CCC3 (stereo not given)
inactive: HCT-15 colon 86.3% | HT29 colon 85.4% | SNB-75 CNS 105% | SNB-19 CNS 95.4% | U251 CNS 91.6% | PC-3 prostate 94.6% | SK-MEL-5 melanoma 92.4% | UACC-62 melanoma 80% | LOX IMVI melanoma 105% | SK-MEL-28 melanoma 85.5%

Cn1cc(-c2ccc3nc(-c4ccc(CC(=O)ONc5cc(C(C)(C)C)on5)cc4)cnc3c2)cn1
inactive: HCT-15 colon 16.5% | HT29 colon 39.6% | SNB-75 CNS 37.4% | SNB-19 CNS 67.4% | U251 CNS 32.3% | PC-3 prostate 34.8% | SK-MEL-5 melanoma 58.8% | UACC-62 melanoma 27.6% | LOX IMVI melanoma 30.5% | SK-MEL-28 melanoma 44.4%

Cc1cc(N2CCN(CC(=O)Nc3ccc4c(ccn4C)c3)CC2)nc(N2CCCCCC2)n1
inactive: HCT-15 colon 79% | HT29 colon 56.9% | SNB-75 CNS 90.1% | SNB-19 CNS 89.1% | U251 CNS 85.9% | PC-3 prostate 82.8% | SK-MEL-5 melanoma 92.1% | UACC-62 melanoma 84.3% | LOX IMVI melanoma 92.8% | SK-MEL-28 melanoma 96.9%

CS(=O)(=O)Nc1cncc(-c2ccc3ncnc(Nc4cncc(Cl)c4)c3c2)c1
inactive: HCT-15 colon 92.9% | HT29 colon 80% | SNB-75 CNS 82.4% | SNB-19 CNS 68.2% | U251 CNS 59.2% | PC-3 prostate 84.7% | SK-MEL-5 melanoma 95.4% | UACC-62 melanoma 69.6% | LOX IMVI melanoma 79.7% | SK-MEL-28 melanoma 81.6%

O=C(c1ccccc1)c1ccc(C2CCCCC2)cc1
inactive: HCT-15 colon 91.5% | HT29 colon 91.5% | SNB-75 CNS 97.5% | SNB-19 CNS 86.7% | U251 CNS 88.9% | PC-3 prostate 103% | SK-MEL-5 melanoma 96.6% | UACC-62 melanoma 86.8% | LOX IMVI melanoma 94.6% | SK-MEL-28 melanoma 103%

O=C(c1ccncc1)N1N=C(c2ccc(Cl)cc2)C[C@H]1c1cn(-c2ccccc2)nc1-c1ccccc1
inactive: HCT-15 colon 82.4% | HT29 colon 104% | SNB-75 CNS 72.7% | SNB-19 CNS 88.6% | U251 CNS 61.1% | PC-3 prostate 79.5% | SK-MEL-5 melanoma 90.7% | UACC-62 melanoma 91.7% | LOX IMVI melanoma 79.9% | SK-MEL-28 melanoma 96%

CSc1nc2ncc([N+](=O)[O-])c(=O)n2[nH]1
inactive: HCT-15 colon 105% | HT29 colon 107% | SNB-75 CNS 93% | SNB-19 CNS 103% | U251 CNS 102% | PC-3 prostate 98.1% | SK-MEL-5 melanoma 103% | UACC-62 melanoma 101% | LOX IMVI melanoma 101% | SK-MEL-28 melanoma 105%

Cc1ccc(Nn2c(SCC(=O)Nc3nc(-c4ccccc4)cs3)nc(C)c2C)cc1
active: SK-MEL-5 melanoma -66.7%
inactive: HCT-15 colon 67.2% | HT29 colon 56.1% | SNB-75 CNS 24.4% | SNB-19 CNS 74.3% | U251 CNS 49.3% | PC-3 prostate 71.8% | UACC-62 melanoma 51.8% | LOX IMVI melanoma 51.9% | SK-MEL-28 melanoma 82.8%

O=C(CN1C(=O)S/C(=C\C(Cl)=C\c2ccccc2)C1=O)NCCc1ccc(O)cc1
active: HCT-15 colon 0.727% | UACC-62 melanoma 8.67% | LOX IMVI melanoma -51.5%
inactive: HT29 colon 16.6% | SNB-75 CNS 22% | SNB-19 CNS 34.3% | U251 CNS 19.3% | PC-3 prostate 24.7% | SK-MEL-5 melanoma 46% | SK-MEL-28 melanoma 20.7%

CCn1c(SCC(=O)N/N=C(\C)c2ccc(Cl)cc2)nc2c1c(=O)n(C)c(=O)n2C
inactive: HCT-15 colon 104% | HT29 colon 103% | SNB-75 CNS 79.6% | SNB-19 CNS 99.2% | U251 CNS 104% | PC-3 prostate 97.5% | SK-MEL-5 melanoma 99.3% | UACC-62 melanoma 95.2% | LOX IMVI melanoma 94.6% | SK-MEL-28 melanoma 111%

COC(=O)c1c2c(c(C)[n+]([O-])c1C)C(=O)C(NCc1cccc(OC)c1)=CC2=O
active: U251 CNS -1.83% | PC-3 prostate 6.62% | SK-MEL-5 melanoma -54.8% | UACC-62 melanoma -13.3%
inactive: HCT-15 colon 11.9% | HT29 colon 11.4% | SNB-75 CNS 132% | SNB-19 CNS 19.2% | LOX IMVI melanoma 22% | SK-MEL-28 melanoma 86.6%

O=C(COc1ccc(-c2nc3cc(Cl)c(Cl)cc3[nH]2)cc1)N=Nc1c(O)[nH]c2ccc(Cl)cc12
inactive: HCT-15 colon 80.3% | HT29 colon 33.4% | SNB-75 CNS 68.5% | SNB-19 CNS 56.7% | U251 CNS 34.2% | PC-3 prostate 61.2% | SK-MEL-5 melanoma 85.6% | UACC-62 melanoma 91.6% | LOX IMVI melanoma 60.8% | SK-MEL-28 melanoma 73.7%
